FBPA Giardia inh: inhibitors of Giardia lamblia fructose-1,6-bisphosphate aldolase | Potency, µM (doses to about 59.6 µM), for inactives: at the top dose activity, negative = inhibition, actives largely listed as inhibitors | purified Giardia FBPA | A8B2U2 | actives 0.71% (n = 290,000); also: potency is read from the fitted curve at half-maximal effect; nearly all actives have a fitted effect of over 55% in size
Target sequence (A8B2U2 whole entry, looked up): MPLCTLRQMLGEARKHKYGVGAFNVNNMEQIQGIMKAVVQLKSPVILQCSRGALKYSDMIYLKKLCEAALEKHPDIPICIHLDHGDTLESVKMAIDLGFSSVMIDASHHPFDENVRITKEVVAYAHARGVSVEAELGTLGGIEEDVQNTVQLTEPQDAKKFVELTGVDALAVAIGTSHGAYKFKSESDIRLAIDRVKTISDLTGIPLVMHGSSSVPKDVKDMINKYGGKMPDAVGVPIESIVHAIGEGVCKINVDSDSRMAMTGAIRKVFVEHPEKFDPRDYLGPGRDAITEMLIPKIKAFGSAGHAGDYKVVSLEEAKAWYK
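40 nM FBPA preincubated 10 min at RT with compound (up to 57.5 uM final), then substrate plus GAPDH/TPI/NAD/arsenate coupling and diaphorase/resazurin added. Fluorescence read after 20 min at RT, 525/598 nm.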
FMDV inh: foot and mouth disease virus antiviral activity. FMDV antiviral cell-based qHTS. Potency, µM (doses to about 57.9 µM), for the others: at the top dose activity change, negative = inhibition, actives largely listed as inhibitors. actives 1.2% (n = 410,000). AID 1159524; calls by dose curve; tested in HEK293T cells; also: read-out not given here; potency is read from the fitted curve at half-maximal effect; nearly all actives have a fitted effect of over 45% in size
VACV mCherry inh: vaccinia inhibition (mCherry reporter). Vaccinia virus mCherry reporter infection, fluorescence. Potency, µM (top dose mostly 36.5 µM), for inactives: top-dose activity change, negative = inhibition, most hits filed as inhibitors. actives 0.63% (n = 310,000). AID 720579; calls by dose curve; tested in A549 cells; also: potency is read from the fitted curve at half-maximal effect; nearly all actives have a fitted effect of over 35% in size
Vaccinia Venus: vaccinia inhibition (Venus reporter); Vaccinia virus Venus reporter expression, fluorescence; Potency, µM (titrated, usually from 36.5 µM), for inactives: top-dose activity change, negative = inhibition, usual class: inhibitors; actives 0.46% (n = 330,000); AID 720580; calls by dose curve; tested in A549 cells; also: potency is read from the fitted curve at half-maximal effect; nearly all actives have a fitted effect of over 30% in size
HCMV inh: blocks human cytomegalovirus replication | HFF cells, HCMV-luciferase reporter, 72 h; stronger effect = lower value | activity change, negative = inhibition, % at 57.5 µM | actives 4.5% (n = 410,000) | AID 1259415; in the data active = activity change below about -60%; inconclusive = no clear call, values can overlap the other calls; inactive = above about -39%
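Two compound doses tested in HFFs infected with HCMV-luciferase, MOI 1 PFU/cell, 72 h at 37C. Lysate luminescence read with OneGlo; data normalized against buffer-only and 10uM Salinomycin inhibitor controls.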
HCV inh: inhibitors of hepatitis C virus infection | actives 3.4% (n = 340,000) | Huh7.5.1 HCVcc-Cre infection, luciferase reporter, 44 h | Potency, µM (highest dose often 41.8 µM), without a hit: at the top dose activity change, negative = inhibition, actives largely listed as inhibitors; also: potency is read from the fitted curve at half-maximal effect
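Seed cells (1,000/well) for 4 h; treat with compound and infect with HCVcc-Cre, moi about 0.5. Incubate 44 h, then detect luciferase activity.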
An asterisk follows results filed as active; i = inactive; ? = inconclusive; . = no result shown; ! = not active in a repeat; [ ] = remark or other dose. Most compounds without a hit are left out; they make up all but 7.5% or so of the library. Unless noted, calls follow the shape of the dose curve; as a rule, active = well fitted curve in the direction sought with a large enough effect; inconclusive = small, poorly fitted or top-dose-only effect, or another doubt; inactive = no such curve, though single readings can be large; an effect the other way counts as inactive or inconclusive. % is scaled to controls: 0 for no effect and ±100 for the full control effect.

SMILES	FBPA Giardia inh	FMDV inh	VACV mCherry inh	Vaccinia Venus	HCMV inh	HCV inh
COc1ccc(CNC(=O)C[C@H]2C[C@H](C(=O)N3CCCCC3)[C@@]3(C)c4[nH]c5ccc(Cl)cc5c4CCN3C2=O)cc1OC	.	-28%	-17%	-14%	-24	14µM*
COc1ccc(-c2cc3ccccc3n2CC(O)CNCCO)cc1 (stereo not given)	-39%	-24%	.	-28%	-7	-1%
Cc1c(C(=O)NCc2ccc3c(c2)OCCO3)sc(=O)n1Cc1cccc(C(F)(F)F)c1	.	-20%	14%	-2%	-79*	.
O=C(COc1ncnc2c(Cl)cc(Cl)cc12)Nc1cc([N+](=O)[O-])ccc1Cl	3%	?	-15%	-15%	36	6%
COC(=O)c1cccc(N(CC(=O)NC2CCCC2)C(=O)CCC(=O)Nc2cc(C)on2)c1	4%	6%	-4%	4%	-1	20%
C[C@]12c3[nH]c4ccc(Cl)cc4c3CCN1C(=O)[C@@H](CC(=O)NCC13CC4CC(CC(C4)C1)C3)C[C@@H]2C(=O)N1CCCCC1	.	8%	28µM*	?	-20	?
Cc1ccc(-c2nnc(Nc3ccc(C(N)=O)cc3)c3ccccc23)cc1S(N)(=O)=O	.	14%	-3%	7%	-16	.
CN(C)CCNC(=O)c1cccc(-c2cnc3c(NC=O)cc(-c4cc(F)c(F)c(F)c4)cn23)c1	.	-6%	-16%	?	-76*	.
Cc1cccc(N2CCc3c2nc2ccc(Br)cc2c3N)c1	?	.	11µM*	?	?	10µM*
CC(C)=CCCC(C)C1CC[C@@]2(C)C3=C(CC[C@@]12C)C1(C)CCC(O)C(C)(C)C1CC3 (stereo not given in full)	-1%	3%	i	0%	.	.
Nc1ncn([C@@H]2O[C@H](CO)[C@@H](O)[C@H]2O)c(=O)n1	6%	0%	2.8µM*!	6.3µM*	?	-19%
Cc1cc(I)ccc1Nc1nc(NCCN2CCOCC2)nc(N2CCOCC2)n1	.	.	-7%	-17%	.	.
COc1ccc(OCc2nnc(SCC(=O)N3CCCc4ccccc43)n2-c2ccc(C)cc2)cc1	-7%	-15%	.	.	-9	10µM*
O=C(NC(c1cccnc1)C(F)(F)F)c1cc(COc2ccc3c(c2)CCCC3)on1 (stereo not given)	.	0%	.	.	-82*	4.5µM*
Cc1cccc(/C=N/NC(=O)c2ccc3c(c2)OCCO3)c1O	.	.	.	.	-98*	.
Oc1ccc(C2=NNC(c3ccc(O)cc3)=NN2)cc1	-5%	1%	-15%	-14%	-24	21%
CC(C)CNS(=O)(=O)c1ccc(CCC(=O)Nc2cc(Cl)ccc2Oc2ccccc2)cc1	2%	?	.	?	28	?
Cc1ccc(C(=O)OCC(=O)c2c[nH]c3ccccc23)cc1S(=O)(=O)N1CCCCC1	-2%	-12%	-5%	-16%	-37	32µM*
O=C(NCCc1ccccc1)Nc1ccc(Cl)cc1	0%	26%	-19%	-15%	15	-2%
FC(F)(F)c1ccc(Nc2cc3c(cn2)ncn3Cc2ccco2)cc1	.	.	.	.	-15	.
COc1ccc(NS(=O)(=O)c2cc(NC(=O)c3cnc(C)cn3)ccc2N2CCCCC2)cc1	-1%	71%	-6%	-19%	-74*	?
CN(c1ccccc1)S(=O)(=O)c1cccc(C(=O)N2CCCCCC2)c1	.	-7%	-1%	-6%	-34	?
CCc1ccc(S(=O)(=O)Nc2ccc3oc(C)c(C(=O)OCCOC)c3c2)cc1	.	10%	-10%	1%	1	.
CC1CCN(c2nn3c(=O)c(C(=O)NCc4ccc(Cl)cc4)cnc3s2)CC1	.	-9%	-5%	-7%	-4	.
COc1cccc(OCCNS(=O)(=O)c2ccccc2[N+](=O)[O-])c1	.	9%	.	.	9	-1%
SMILES	FBPA Giardia inh	FMDV inh	VACV mCherry inh	Vaccinia Venus	HCMV inh	HCV inh
CCn1c(SCC(=O)Nc2nc(-c3ccc(C)cc3)cs2)nnc1-c1ccccc1O	-3%	16µM*	.	?	-70*	6.3µM*
CCN(CC)c1ccccc1	.	-23%	i	-1%	-37	1%
CCc1ccc(NC(=O)Cn2c(=O)n(Cc3ccco3)c(=O)c3cccnc32)cc1	.	-2%	i	-17%	-12	.
CCCCCCOc1ccc(CN2CCN(CC)CC2)cc1	-8%	-6%	-1%	-15%	-75*	?
Cc1csc(NC(=O)c2ccc(Cl)cc2[N+](=O)[O-])n1	-5%	-22%	?	?	3	1.6µM*
O=C(Nc1ccccc1)N1CC(=O)N2[C@@H](CO)[C@H](c3ccc(Br)cc3)[C@@H]2C1	.	.	.	.	-6	.
Cc1cc(NC(=O)c2cc(-c3ccc(Br)cc3)on2)nn1Cc1ccc(Cl)cc1	.	?	-16%	-16%	-8	.
CN(CC(=O)Nc1ccc(S(=O)(=O)N2CCCC2)cc1)Cc1c(F)cccc1Cl	-1%	?	-19%	-18%	-70*	?
CC1CN=C(c2cc(Cl)c(N)c(Cl)c2)c2c3ccc(C(F)(F)F)cc3nn21 (stereo not given)	.	.	.	.	63	.
COc1ccc(CNC(=O)c2cc3cc(C)ccc3n2C)cc1	.	5%	?	18%	-79*	.
COc1ccc(C(=O)Nn2c(SCC(=O)NC3CCCC3)nc3ccccc3c2=O)cc1	22%	18µM*	.	.	-22	6%
COc1ccc(C(=O)Nc2cnn(Cc3c(F)cccc3Cl)c2)cc1OC	1%	1%	.	.	52	13µM*
O=C(NC1CC(=O)N(c2ccc(Cl)cc2)C1)c1ccc(S(=O)(=O)N2CCCC2)cc1 (stereo not given)	.	-27%	-19%	-14%	31	.
Cc1ccccc1NS(=O)(=O)c1ccc2[nH]cc(C(=O)NC(C)c3ccccc3)c(=O)c2c1 (stereo not given)	.	-1%	-9%	-11%	-20	.
CCOC(=O)C1CCN(c2cc3c(cc2NC(=O)c2ccccc2F)n(C)c(=O)n3C)CC1	.	-20%	i	-6%	0	11µM*

Assay outcomes deposited in PubChem BioAssay by National Center for Advancing Translational Sciences (NCATS).
